Test results taken from the supplement of paper PMC9588786.
± gives the standard deviation of the averaged measurements.

System: HT-1080
Test: relative cell viability with RSL3 co-treatment (fraction of control); higher = stronger protection from RSL3-induced ferroptosis (higher viability)
Settings: 10 µM
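Further: viability read as CCK-8 absorbance at 450 nm in cells co-exposed to the GPX4 inhibitor RSL3, relative to a 0.01% DMSO vehicle control.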

Row | SMILES | relative cell viability
1 | CCc1cc(Nc2nccc(-c3c(-c4ccc(OC)c(C(=O)Nc5c(F)cccc5F)c4)nc4ccccn34)n2)c(OC)cc1N1CCC(N2CCN(S(C)(=O)=O)CC2)CC1 | 0.55 ± 0.01
2 | FC(F)(F)c1ccc(/C=C/c2nc(COc3ccc(CCCCn4ccnn4)cc3)co2)cc1 [Mubritinib (TAK 165)] | 0.653 ± 0.1
3 | CC(C)(C)c1cc(NC(=O)Nc2ccc(-c3cn4c(n3)sc3cc(OCCN5CCOCC5)ccc34)cc2)no1 [Quizartinib (AC220)] | 0.473 ± 0.04
4 | Nc1ccc(-c2ccc3ncc4ccc(=O)n(-c5cccc(C(F)(F)F)c5)c4c3c2)cn1 [Torin 2] | 0.687 ± 0.047
5 | N#CCNC(=O)c1ccc(-c2ccnc(Nc3ccc(N4CCOCC4)cc3)n2)cc1 [Momelotinib (CYT387)] | 0.4 ± 0.075
6 | CCc1cncnc1N1CCN(Cc2nc3ccc(C(F)(F)F)cc3[nH]2)CC1 | 0.653 ± 0.083
7 | Cn1sc(=O)n(Cc2ccccc2)c1=O | 0.887 ± 0.11
8 | NC(=O)c1ccc(N(C(N)=O)c2c(F)cccc2F)nc1-c1ccc(F)cc1F | 0.733 ± 0.042
9 | Nc1nccc(Oc2ccc(NC(=O)c3c[nH]cc(-c4ccc(F)cc4)c3=O)cc2F)c1Cl | 0.57 ± 0.036
10 | CCS(=O)(=O)Nc1ccc2c(c1)/C(=C(/Nc1ccc(CN3CCCCC3)cc1)c1ccccc1)C(=O)N2 [Hesperadin] | 0.293 ± 0.12
11 | C[C@@H](N)[C@H]1CC[C@H](C(=O)Nc2ccncc2)CC1 | 0.843 ± 0.032
12 | O=C(Nc1ccc(OC(F)(F)F)cc1)c1sccc1NCc1ccnc2ccccc12 | 0.57 ± 0.095
13 | Nc1cccc(S(=O)(=O)N2CCCN(S(=O)(=O)c3ccc4c(c3)OCCO4)CC2)c1 | 0.767 ± 0.049
